{"source": "PubChem BioAssay (EPA / NIEHS)", "note": "The source made the active and inactive calls. The calls were made as follows: active = hit-call score of the fitted dose curve at least 0.9, where 1 is the maximum; inactive = score below 0.9.", "data": [{"read-out": "3-Hydroxy-3-Methylglutaryl-CoA Synthase 2 (HMGCS2), HMGCS2 (gene 3158)", "assay": "LTEA_HepaRG_HMGCS2: Life Technologies and Expression Analysis (LTEA) Assay for 3-Hydroxy-3-Methylglutaryl-CoA Synthase 2 (HMGCS2) using HepaRG (AID 2283504)", "details": "mRNA level, 48 h; actives raise or lower the signal", "summary_of_the_method": "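Human HepaRG cells in serum-free induction medium were exposed in duplicate for 48 h to 8-point half-log series from 100 uM top in 0.5% DMSO. HMGCS2 mRNA measured by TaqMan qRT-PCR, normalised to ACTB, GAPDH, POLR2A; bidirectional fit versus DMSO.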", "values": [{"smiles": "O=C(O)CN(CC(=O)O)CC(=O)O", "outcome": "inactive"}, {"smiles": "CCc1nc(N)nc(N)c1-c1ccc(Cl)cc1", "AC50": "68.8 µM (active)"}, {"smiles": "CC(C)c1cccc(C(C)C)c1NC(=O)NS(=O)(=O)c1cc(C(C)(C)O)co1", "AC50": "62 µM (active)"}, {"smiles": "O=C(O)c1[nH]n(-c2ccc(S(=O)(=O)O)cc2)c(=O)c1N=Nc1ccc(S(=O)(=O)O)cc1", "outcome": "inactive"}, {"smiles": "CCCCCCCCCC[N+](C)(C)[O-]", "outcome": "inactive"}, {"smiles": "CSc1ccc(Oc2ccc(S(N)(=O)=O)cc2CN(C)C)cc1C", "AC50": "63.9 µM (active)"}, {"smiles": "CN(C)C(=O)NC1(c2ccccc2)CCN(CC[C@@]2(c3ccc(F)c(F)c3)CN(C(=O)c3ccccc3)CCO2)CC1", "AC50": "47 µM (active)"}, {"smiles": "CCC(C)N(C)C(=O)c1cc2ccccc2c(-c2ccccc2Cl)n1", "note": "(stereo not drawn)", "outcome": "inactive"}, {"smiles": "OCC(O)CO", "outcome": "inactive"}, {"smiles": "O=C(O)CC(O)(CC(=O)O)C(=O)O", "outcome": "inactive"}, {"smiles": "CC1(C)C(=O)NC(=O)N1CO", "outcome": "inactive"}, {"smiles": "C#CC(O)C(CC)CCCC", "note": "(stereo not drawn)", "outcome": "inactive"}, {"smiles": "Cc1ccc(C(C)(C)C)c(O)c1", "outcome": "inactive"}]}]}
